Hits are enriched below; roughly 5.8% of the tested compounds scored in any of these assays.
SW480 rerep – induces DNA re-replication in SW480 colon adenocarcinoma cells; hit rate 1.8% among 340,000; Potency, µM (highest dose often 46.1 µM), without a hit: top-dose re-replication activation, actives largely listed as activators; SW480 DNA re-replication, Hoechst DNA content imaging, 48 h; further: % of control where 0% means no effect; nearly all actives have a fitted effect of over 55% in size
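Quantitative HTS format with DMSO vehicle controls; 48 hr drug incubation at 37 C, then 40 min Hoechst staining and scanning imager measurement at 405 nm excitation.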
PINK1 modulator – modulators of PINK1 expression; Potency, µM (top dose mostly 76.6 µM), for inactives: at the highest dose activation (PINK1 increase), usual class: activators; hit rate 0.2% among 410,000; PINK1 immunofluorescence, high-content cytometry, 24 h; AID 624263; active means well fitted activation curve with a large enough effect; inconclusive means small, poorly fitted or top-dose-only effect; cell line not stated here; further: % of control where 0% means no effect; nearly all actives have a fitted effect of over 65% in size
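Compound titrations (5 concentrations, 24 h) on a stable cell line; DMSO and CCCP controls. Endpoint: fixed-cell PINK1 immunofluorescence with mitochondrial, cell and nuclear markers, scanned by microplate cytometer.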
KB-V1 MDR tox – KB-V1 MDR subline cytotoxicity. KB-V1 MDR cells viability, CellTiter-Glo, 72 h. Potency, µM (doses to about 46.1 µM), hits mostly cytotoxic. hit rate 3.4% among 400,000. AID 1347076; further: on the % scale 0 is the no-effect control and ±100 the full control effect; nearly all actives have a fitted effect of over 60% in size
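Following 72 h at 37 degrees C with compound, KB-V1 cell viability was read by CellTiter-Glo luminescence, medium being phenol-red-free DMEM plus 10% FBS; concentration-response parameters came from normalized, curve-fitted qHTS data.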
KB-3-1 cytotox – KB-3-1 parental cell cytotoxicity | KB-3-1 viability, CellTiter-Glo ATP luminescence, 72 h | Potency, µM (titrated, usually from 46.1 µM), most hits filed as cytotoxic | hit rate 1.4% among 400,000; further: on the % scale 0 is the no-effect control and ±100 the full control effect; nearly all actives have a fitted effect of over 60% in size
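72 h, 37 °C compound treatment of KB-3-1 parental cells; CellTiter-Glo added, 10 min, luminescence read. Data corrected against DMSO-only plates and normalized before curve fitting.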
ALOX12 inh – ALOX12 (human) lipoxygenase inhibition; purified 12hLO, xylenol orange hydroperoxide absorbance; Potency, µM (doses to about 108 µM), for inactives: at the highest dose activity change, negative = inhibition, most hits filed as inhibitors; hit rate 1.1% among 580,000; AID 1671190; further: on the % scale 0 is the no-effect control and ±100 the full control effect
Target sequence (P18054 whole entry, looked up): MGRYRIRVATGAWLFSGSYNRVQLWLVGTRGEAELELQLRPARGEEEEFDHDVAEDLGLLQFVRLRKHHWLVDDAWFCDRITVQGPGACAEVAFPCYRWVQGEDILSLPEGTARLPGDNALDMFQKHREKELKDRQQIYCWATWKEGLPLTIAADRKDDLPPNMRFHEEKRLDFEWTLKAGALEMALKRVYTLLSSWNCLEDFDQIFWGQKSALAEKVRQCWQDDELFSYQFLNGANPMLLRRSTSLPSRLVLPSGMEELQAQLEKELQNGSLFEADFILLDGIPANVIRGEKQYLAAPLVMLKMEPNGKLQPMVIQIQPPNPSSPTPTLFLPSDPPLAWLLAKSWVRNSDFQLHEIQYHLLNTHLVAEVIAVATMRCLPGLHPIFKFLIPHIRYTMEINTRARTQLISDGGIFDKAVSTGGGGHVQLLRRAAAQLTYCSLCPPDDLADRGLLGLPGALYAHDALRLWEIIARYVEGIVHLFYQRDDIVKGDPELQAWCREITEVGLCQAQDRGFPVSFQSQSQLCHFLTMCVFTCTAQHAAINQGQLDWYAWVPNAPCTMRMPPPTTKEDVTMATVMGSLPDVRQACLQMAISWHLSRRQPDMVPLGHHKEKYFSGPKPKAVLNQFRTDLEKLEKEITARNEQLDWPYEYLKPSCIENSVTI
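Purified human 12hLO (150 nM final) in 25 mM Hepes, 0.01% Triton X-100, pH 7.0 was preincubated 15 min at room temperature with compound. Then 40 uM arachidonic acid was added, 30 min. Hydroperoxide was read by Fe-XO absorbance ratio 573/405 nm.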
MCF10A rerep – DNA re-replication induction in MCF 10a cells | hit rate 2.9% among 350,000 | AID 624296 | Potency, µM (top dose mostly 46.1 µM), for the others: at the highest dose activity, positive = re-replication, actives largely listed as activators | MCF 10A DNA re-replication, Hoechst nuclear intensity, 48 h; further: % of control where 0% means no effect; nearly all actives have a fitted effect of over 50% in size
* marks the source's active call; other numbers are inactive results; i = inactive; ? = inconclusive; / = not tested or not shown; [ ] = another dose, or the depositor's remark. Unless noted, the call rests on the fitted dose curve; in most records, active means well fitted curve in the direction sought with a large enough effect; inconclusive means small, poorly fitted or top-dose-only effect, or another doubt; inactive means no such curve, though single readings can be large; an effect the other way counts as inactive or inconclusive. Potency means the concentration at half of the fitted maximal effect.

SMILES	SW480 rerep	PINK1 modulator	KB-V1 MDR tox	KB-3-1 cytotox	ALOX12 inh	MCF10A rerep
CN1CCN(CCCNC(=O)c2ccc(/C=C3\Sc4ccccc4N(Cc4ccc(F)cc4)C3=O)cc2)CC1	?	-2%	i	i	2%	18µM*
CC(C)Cn1c(-c2ccncc2)n[nH]c1=S	-1%	-1%	i	i	?	10%
COc1ccc2cc(C(=O)NCCCN3CCCC3=O)c(C)nc2c1	/	/	/	/	3%	/
O=C1/C(=C/c2cccs2)NC(=S)N1C1CC1	18µM*	3%	i	i	-22%	1%
CC1CCN(C(=O)c2cc3ccc(C(C)C)cc3[nH]2)CC1	/	/	/	/	1%	/
CCn1c(N2CCN(Cc3ccc(Cl)cc3Cl)CC2)nc2c1c(=O)[nH]c(=O)n2C	/	/	/	/	-7%	/
COc1cccc(-n2cc(-c3ccc(F)cc3)[nH]c2=S)c1	-13%	-2%	?	i	22µM*	2%
CC(Oc1ccc(Cl)cc1Cl)C(=O)N1CC(=O)Nc2ccccc21 (centres undefined)	/	/	/	/	-6%	/
CCCNc1cc(N2CCC(CCC(=O)NCc3cccc(OC)c3)CC2)ncn1	/	/	/	/	79%	/
Cc1cc2c(cc(C(=O)OCC(=O)NCc3ccco3)n2C)s1	10µM*	11%	3.7µM*	5.8µM*	30%	?
CCCCCNC(=O)C(C#N)c1nc2ccccc2nc1N1CCCC1 (centres undefined)	?	5%	i	i	-24%	10µM*
COc1ccc(-c2nc(SCC(=O)NCc3ccco3)c(-c3ccccc3)[nH]2)cc1OC	1%	-1%	i	i	?	21µM*
CC(Oc1ccc(Cl)cc1)C(=O)OCc1nc(N)nc(N)n1 (centres undefined)	/	/	/	/	3%	/
CCN(CC(=O)Nc1ccc(NC(C)=O)cc1)C(=O)/C=C/c1cn(Cc2ccccc2)nc1-c1cccnc1	-28%	0%	i	i	-1%	-19%
CSc1ccccc1NC(=O)Nc1cccc(Cl)c1	15%	7%[38.3 µM]	16µM*	?	?	?
C[C@H](NC(=O)[C@H]1N2C(=O)c3ccccc3C2SC1(C)C)C(=O)NCc1ccc(F)cc1 (some centres undefined)	/	/	/	/	14%	/
C=CC#CC1(O)CC(C)[N+](C)(C)CC1C (centres undefined)	2%	-3%	i	i	35µM*	0%
CC1CCCC(C)N1C(=O)c1cc2ncc(CCCl)cn2n1 (centres undefined)	-9%	-3%	21µM*	i	14%	-5%
COc1ccc(/C=N/NC(=O)c2ccccc2Cl)cc1CSc1nc2ccccc2s1	5.8µM*	10%[38.3 µM]	7.3µM*	5.8µM*	-22%	0.82µM*
Fc1ccc(N2CCN(Cc3ncc(-c4ccccc4)o3)CC2)cc1	/	/	/	/	-40%	/
CCCCSc1nnc([C@H](C)NC(=O)OC(C)(C)C)o1	-3%	-1%[38.3 µM]	13µM*	i	10%	16%
COc1ccc2cc(C(=O)N(C)Cc3ccc(C(N)=O)cc3)[nH]c2c1	/	/	/	/	-8%	/
Cc1cc(C)nc(SCC(=O)Nc2ccccc2C(N)=O)n1	/	/	/	/	50µM*	/
C=CCNCc1cccc(Br)c1	/	/	/	/	-20%	/
CN(C)c1ccc(CN2CCC(C(=O)NC(c3ccc(F)cc3)c3ccc4ccccc4n3)CC2)cc1 (centres undefined)	/	-1%	i	?	?	/
SMILES	SW480 rerep	PINK1 modulator	KB-V1 MDR tox	KB-3-1 cytotox	ALOX12 inh	MCF10A rerep
CCC(c1cccs1)N1C(=O)[C@H]2CN(S(=O)(=O)c3ccc(C)cc3C)C[C@H]2C1=O (some centres undefined)	/	/	/	/	1%	/
COc1ccc(C(=O)Nn2c(SCC(=O)NC3CCCCC3)nc3ccccc3c2=O)cc1	-12%	3%[38.3 µM]	18µM*	i	0%	9%
O=C(c1cc(COc2ccc(F)cc2F)on1)N1CCN(C2CCCC2)C(=O)C1	-7%	6%	5.2µM*	i	-6%	12%
c1ccc2sc(C3CCN(Cc4nnnn4Cc4ccc5c(c4)OCO5)CC3)nc2c1	4%	5%	16µM*	23µM*	-18%	?
COc1ccc(C(CCc2ccc(C)o2)NC(=O)Nc2ccc(OC)cc2OC)cc1 (centres undefined)	2%	0%[38.3 µM]	7.3µM*	i	-24%	-3%
Cc1nc(NC(=O)CSc2ccc(-c3nc4ccccc4[nH]3)cn2)sc1C	5%	9%	i	i	-25%	18µM*
CC(NC(=O)Cc1csc2nc(-c3ccccc3)cn12)c1ccc(Cl)cc1 (centres undefined)	/	/	/	/	-3%	/
CN(C)S(=O)(=O)N1CC=C(c2c[nH]c3ccccc23)CC1	/	/	/	/	18µM*	/
Cc1ccc2cc(C(c3nnnn3CC3CCCO3)N3CCc4ccccc4C3)c(=O)[nH]c2c1 (centres undefined)	-6%	9%	i	i	-22%	?
CCOC(=O)C(NC(=O)c1ccccc1)(Nc1ccccc1OC)C(F)(F)F (centres undefined)	/	/	/	/	1%	/
NS(=O)(=O)c1ccc(-c2ccc(/C=N/Nc3ccc(C(=O)O)cc3)o2)cc1	?	1%	i	i	23%	15%
CC(=O)C[C@](N)(c1ccccc1)C(F)(F)F	/	/	/	/	10%	/
CC(C)N=c1scc(-c2cccs2)n1/N=C/c1ccc(O)c(O)c1O	?	1%	i	?	14µM*	?
CC(Sc1nc(-c2ccccc2)cc(C(F)(F)F)n1)C(=O)N1CCCCC1 (centres undefined)	?	-1%	?	i	/	21µM*
CC1C/C(=C/c2ccccn2)C(=O)/C(=C/c2ccccn2)C1 (centres undefined)	0.29µM*	8%	i	?	/	2.3µM*
CC/C=C(/C)C(=O)NCc1ccc(C(=O)NC(C)CC)cc1 (centres undefined)	/	/	/	/	-14%	/
CC(=O)N(C)c1ccc(NC(=O)c2ccc3c(c2)nc(C)n3-c2ccccc2)cc1	/	/	/	/	9%	/
O=C(CSc1nc(Nc2ccccc2)nc(N2CCOCC2)n1)Nc1ccccc1Cl	?	/	15µM*	i	-11%	?
Oc1c(C(c2ccccc2Cl)N2CCCC2)ccc2cccnc12 (centres undefined)	-4%	5%	i	13µM*	?	?
Cc1cc(=O)oc2cc(OCC(=O)NC(=O)NC3CCCCC3)ccc12	/	/	/	/	-6%	/
CN1CCN(C(=O)C2(N(C)CCc3ccccc3)Cc3ccccc3C2)CC1	/	/	/	/	23%	/
